Test results published in PubChem BioAssay (EPA / NIEHS).
Records with an inconclusive call do not appear. The source made the active and inactive calls. Rule for the calls, unless noted: active = hit-call score of the fitted dose curve at least 0.9, where 1 is the maximum; inactive = score below 0.9.

Columns and labels:
[1] = read-out: Macrophage colony-stimulating factor (MCSF), CSF1 (gene 1435); assay: BSK_LPS_MCSF: BioMAP Diversity Plus: LPS Assay for Macrophage colony-stimulating factor (MCSF) Biomarker Activity (AID 2283083); details: primary human HUVEC with PBMC; actives raise or lower the signal
In short: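 Compound is added to a human vascular primary co-culture of umbilical vein endothelium and blood mononuclear cells. After 24 h, M-CSF is quantified by ELISA. Signal changes are fitted in both directions against DMSO.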

[2] = read-out: Tissue Factor, F3 (gene 2152); assay: BSK_LPS_TissueFactor: BioMAP Diversity Plus: LPS Assay for Tissue Factor Biomarker Activity (AID 2283084); details: primary human HUVEC with PBMC; actives raise or lower the signal
In short: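 In this co-culture system of umbilical vein endothelium with PBMC, stimulated with LPS, cell-surface CD142 is detected by ELISA at 24 h. Endpoint values derive from bidirectional fitting, DMSO serving as baseline.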

[3] = read-out: Tumor necrosis factor (Homo sapiens) (UniProt P01375); assay: BSK_LPS_TNFa: BioMAP Diversity Plus: LPS Assay for Tumour Necrosis Factor alpha (TNFa) Biomarker Activity (AID 2283085); details: primary human HUVEC with PBMC; actives raise or lower the signal;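 for AC50: TNFa protein level quantified by ELISA in the co-culture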
In short: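 HUVEC/PBMC co-culture, LPS-stimulated; 24 h post-dose; TNFa by ELISA; gain or loss of signal fitted bidirectionally vs DMSO baseline.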

[4] = read-out: Vascular cell adhesion molecule 1 (VCAM1), VCAM1 (gene 7412); assay: BSK_LPS_VCAM1: BioMAP Diversity Plus: LPS Assay for Vascular cell adhesion molecule 1 (VCAM1) Biomarker Activity (AID 2283086); details: primary human HUVEC with PBMC; actives raise or lower the signal
In short: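 ELISA read-out of VCAM-1 at 24 h post-dosing in an LPS-driven HUVEC/PBMC primary human co-culture; gain or loss of signal fitted bidirectionally against DMSO baseline. Cytotoxicity tracked in parallel cultures by SRB total-protein staining.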

[5] = read-out: CD38, CD38 (gene 952); assay: BSK_SAg_CD38: BioMAP Diversity Plus: SAg Assay for CD38 Biomarker Activity (AID 2283087); details: primary human HUVEC with PBMC; actives raise or lower the signal
In short: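 Measures CD38 on a human endothelial/PBMC co-culture driven by SEB and TSST-1, 24 h after compound exposure, using ELISA with fluorescence detection; DMSO defines baseline for bidirectional curve fitting.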

[6] = read-out: CD40, CD40 (gene 958); assay: BSK_SAg_CD40: BioMAP Diversity Plus: SAg Assay for CD40 Biomarker Activity (AID 2283088); details: primary human HUVEC with PBMC; actives raise or lower the signal
In short: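 Fluorescence ELISA read-out of CD40 from umbilical vein endothelium plus peripheral blood mononuclear cells, sampled 24 h after dosing. Values come from bidirectional curve fitting with DMSO as baseline.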

[7] = read-out: CD69, CD69 (gene 969); assay: BSK_SAg_CD69: BioMAP Diversity Plus: SAg Assay for CD69 Biomarker Activity (AID 2283089); details: primary human HUVEC with PBMC; actives raise or lower the signal;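 for AC50: cell surface CD69 protein quantified by ELISA with fluorescence detection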
In short: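 Values derive from bidirectional fitting relative to DMSO vehicle. Cells: umbilical vein endothelium plus peripheral blood mononuclear cells, treated 24 h before fluorescent ELISA for CD69.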

[8] = read-out: Monocyte Chemoattractant Protein-1 (MCP1), CCL2 (gene 6347); assay: BSK_SAg_MCP1: BioMAP Diversity Plus: SAg Assay for Monocyte Chemoattractant Protein-1 (MCP1) Biomarker Activity (AID 2283090); details: primary human HUVEC with PBMC; actives raise or lower the signal
In short: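 Values derive from bidirectional fitting of ELISA-measured MCP1 against DMSO controls. Readings were taken 24 h after dosing human vascular endothelial cells co-cultured with peripheral blood mononuclear cells under superantigen stimulation.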

[9] = read-out: E-selectin (Homo sapiens) (UniProt P16581); assay: BSK_SAg_Eselectin: BioMAP Diversity Plus: SAg Assay for Eselectin Biomarker Activity (AID 2283091); details: primary human HUVEC with PBMC; actives raise or lower the signal
In short: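 Primary human endothelial cells and peripheral blood mononuclear cells were co-cultured and exposed to chemical for 24 hours. E-selectin levels were then quantified by ELISA, with bidirectional curve fitting normalised to DMSO controls.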

[10] = read-out: Monokine induced gamma interferon (MIG), CXCL9 (gene 4283); assay: BSK_SAg_MIG: BioMAP Diversity Plus: SAg Assay for Monokine induced gamma interferon (MIG) Biomarker Activity (AID 2283092); details: primary human HUVEC with PBMC; actives raise or lower the signal
In short: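 Values reflect bidirectional fitting of ELISA-measured MIG against DMSO vehicle, taken 24 h after dosing of a co-culture of human umbilical vein endothelial cells and peripheral blood mononuclear cells.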

[11] = BSK_SAg_PBMCCytotoxicity: PBMC Cytotoxicity Assessment in the BioMAP Diversity Plus: SAg Assay (AID 2283093); details: primary human HUVEC with PBMC;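 note: fitted both ways against DMSO so a hit may be loss or gain of signal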;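 for AC50: PBMC superantigen activated with SEB plus TSST-1 one hour after compound addition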
In short: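 PBMC viability by Alamar Blue reduction, fluorescence read at 546/580 nm after 6 h dye exposure. Cells were dosed 1 h before SEB plus TSST-1 activation (20 ng/mL final each), then held 90 h; endothelial/PBMC human co-culture.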

[12] = read-out: Interleukin-8 (IL8), CXCL8 (gene 3576); assay: BSK_SAg_IL8: BioMAP Diversity Plus: SAg Assay for Interleukin-8 (IL8) Biomarker Activity (AID 2283094); details: primary human HUVEC with PBMC; actives raise or lower the signal
In short: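 HUVEC/PBMC co-culture, 24 h post-dose; IL-8 by ELISA. Gain or loss of signal fitted bidirectionally vs DMSO baseline.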

[13] = BSK_SAg_Proliferation: Cell Proliferation Assessment in the BioMAP Diversity Plus: SAg Assay (AID 2283095); details: primary human HUVEC with PBMC;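 note: relative cell number as total protein by SRB absorbance in sub-confluent culture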
In short: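 HUVEC/PBMC co-culture, 96-well. TCA-fixed (10%), 0.1% SRB stain, A560 at 96 h. Protein content used as viability readout; bidirectional fitting vs DMSO control.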

[14] = BSK_SAg_SRB: Viability Assessment in the BioMAP Diversity Plus: SAg Assay (AID 2283096); details: primary human HUVEC with PBMC;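 note: cells read one day after compound addition; hits may be either gain or loss of signal compared with DMSO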
In short: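 Compounds were added to a human vascular co-culture of umbilical vein endothelium and PBMC. After 24 h, parallel cultures were fixed with 10% TCA, stained with 0.1% sulforhodamine B and read at 560 nm. Gain or loss of signal was fitted relative to DMSO.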

[15] = biological target: human CYP19A1, CYP19A1 (gene 1588) (UniProt P11511); assay: NVS_ADME_hCYP19A1: NovaScreen (NVS) CYP450-related Enzyme Activity (ADME) Assay for human CYP19A1 (AID 2283098; active = hit-call score of the fitted dose curve at least 0.9, where 1 is the maximum)
human CYP19A1, CYP19A1 (gene 1588), sequence (P11511 whole entry, looked up): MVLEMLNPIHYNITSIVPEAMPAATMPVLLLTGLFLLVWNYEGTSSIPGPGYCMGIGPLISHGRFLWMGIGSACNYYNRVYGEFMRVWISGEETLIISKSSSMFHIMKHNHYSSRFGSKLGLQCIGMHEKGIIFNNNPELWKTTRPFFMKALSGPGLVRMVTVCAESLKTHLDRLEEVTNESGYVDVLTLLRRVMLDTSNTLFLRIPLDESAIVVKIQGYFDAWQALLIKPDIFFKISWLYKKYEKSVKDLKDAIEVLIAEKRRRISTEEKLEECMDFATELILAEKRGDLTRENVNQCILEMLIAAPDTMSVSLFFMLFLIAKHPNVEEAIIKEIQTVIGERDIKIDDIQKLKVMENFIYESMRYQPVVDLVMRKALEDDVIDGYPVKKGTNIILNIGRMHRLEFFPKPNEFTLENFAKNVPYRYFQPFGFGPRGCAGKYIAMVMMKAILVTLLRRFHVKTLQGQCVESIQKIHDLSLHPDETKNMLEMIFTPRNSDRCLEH
In short: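 Fluorescence intensity read-out; activity taken as signal loss relative to acetonitrile vehicle. Extracted enzyme, specific substrate, no cells, 0.5 h exposure. Duplicate single-point screen at 10 uM, then concentration–response follow-up for actives.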

[16] = biological target: human CYP2A6, CYP2A6 (gene 1548) (UniProt P11509); assay: NVS_ADME_hCYP2A6: NovaScreen (NVS) CYP450-related Enzyme Activity (ADME) Assay for human CYP2A6 (AID 2283099; active = hit-call score of the fitted dose curve at least 0.9, where 1 is the maximum)
human CYP2A6, CYP2A6 (gene 1548), sequence (P11509 whole entry, looked up): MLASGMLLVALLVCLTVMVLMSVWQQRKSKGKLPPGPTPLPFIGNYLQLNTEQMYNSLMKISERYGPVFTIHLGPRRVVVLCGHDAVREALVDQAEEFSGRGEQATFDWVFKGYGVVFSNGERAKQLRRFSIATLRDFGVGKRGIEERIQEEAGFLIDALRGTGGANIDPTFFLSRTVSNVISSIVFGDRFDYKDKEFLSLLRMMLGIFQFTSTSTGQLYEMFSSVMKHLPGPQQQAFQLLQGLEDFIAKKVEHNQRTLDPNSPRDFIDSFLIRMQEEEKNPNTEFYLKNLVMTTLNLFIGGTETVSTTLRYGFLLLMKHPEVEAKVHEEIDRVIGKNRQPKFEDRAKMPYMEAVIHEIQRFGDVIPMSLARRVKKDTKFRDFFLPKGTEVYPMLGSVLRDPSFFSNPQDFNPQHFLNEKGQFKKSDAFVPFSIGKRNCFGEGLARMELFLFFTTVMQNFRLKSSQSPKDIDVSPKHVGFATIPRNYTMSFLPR
In short: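 Recombinant human CYP2A6 from insect cells was incubated with chemical for 0.5 h and activity read by fluorescence. Single-concentration duplicates at 10 uM preceded concentration-response testing to 20 uM, with activity referenced to acetonitrile.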

[17] = biological target: human CYP2B6, CYP2B6 (gene 1555) (UniProt P20813); assay: NVS_ADME_hCYP2B6: NovaScreen (NVS) CYP450-related Enzyme Activity (ADME) Assay for human CYP2B6 (AID 2283101; active = hit-call score of the fitted dose curve at least 0.9, where 1 is the maximum)
human CYP2B6, CYP2B6 (gene 1555), sequence (P20813 whole entry, looked up): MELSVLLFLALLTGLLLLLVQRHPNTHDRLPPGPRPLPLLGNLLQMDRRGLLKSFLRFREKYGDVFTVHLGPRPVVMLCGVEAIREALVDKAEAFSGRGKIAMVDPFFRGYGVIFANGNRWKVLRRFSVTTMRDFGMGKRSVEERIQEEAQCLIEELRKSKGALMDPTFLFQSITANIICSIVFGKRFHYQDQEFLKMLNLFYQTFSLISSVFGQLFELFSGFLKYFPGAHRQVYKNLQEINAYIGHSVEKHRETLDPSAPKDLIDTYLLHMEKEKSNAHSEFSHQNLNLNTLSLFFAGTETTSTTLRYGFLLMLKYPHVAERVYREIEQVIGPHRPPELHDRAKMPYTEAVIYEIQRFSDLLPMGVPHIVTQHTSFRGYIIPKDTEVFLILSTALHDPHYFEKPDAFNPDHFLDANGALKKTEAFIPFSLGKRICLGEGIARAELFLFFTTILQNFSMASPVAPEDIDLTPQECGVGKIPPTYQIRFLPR
In short: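 Compounds were first screened in duplicate at 10 uM against recombinant enzyme, with the fluorescent product measured after 1 hour. Active compounds were retested over a concentration series. Loss of fluorescence versus acetonitrile control was scored as reduced enzyme activity.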

[18] = biological target: human CYP2D6, CYP2D6 (gene 1565) (UniProt P10635); assay: NVS_ADME_hCYP2D6: NovaScreen (NVS) CYP450-related Enzyme Activity (ADME) Assay for human CYP2D6 (AID 2283107; active = hit-call score of the fitted dose curve at least 0.9, where 1 is the maximum)
human CYP2D6, CYP2D6 (gene 1565), sequence (P10635 whole entry, looked up): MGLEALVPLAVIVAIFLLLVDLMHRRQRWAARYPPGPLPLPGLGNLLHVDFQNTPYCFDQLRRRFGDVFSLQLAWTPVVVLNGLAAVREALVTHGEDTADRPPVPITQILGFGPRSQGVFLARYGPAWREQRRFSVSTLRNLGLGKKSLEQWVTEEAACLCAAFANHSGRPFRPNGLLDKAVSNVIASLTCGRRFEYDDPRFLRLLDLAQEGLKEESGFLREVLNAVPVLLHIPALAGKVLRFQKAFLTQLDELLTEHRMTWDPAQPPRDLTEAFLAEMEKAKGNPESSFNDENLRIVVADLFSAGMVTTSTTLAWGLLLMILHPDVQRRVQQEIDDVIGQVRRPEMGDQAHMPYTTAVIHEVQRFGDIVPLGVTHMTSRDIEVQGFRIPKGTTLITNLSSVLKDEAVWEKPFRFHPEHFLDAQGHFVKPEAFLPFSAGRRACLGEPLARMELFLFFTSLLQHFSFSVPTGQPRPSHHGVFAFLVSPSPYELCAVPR
In short: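 Compounds were first tested in duplicate at 10 uM against recombinant enzyme produced in insect cells, with substrate turnover measured by fluorescence after 1 hour. Decreased signal, referenced to acetonitrile vehicle, was taken as reduced enzyme activity. Active chemicals went on to concentration-response testing.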

Measured: AC50

E-selectin (Homo sapiens), sequence (P16581 whole entry, looked up): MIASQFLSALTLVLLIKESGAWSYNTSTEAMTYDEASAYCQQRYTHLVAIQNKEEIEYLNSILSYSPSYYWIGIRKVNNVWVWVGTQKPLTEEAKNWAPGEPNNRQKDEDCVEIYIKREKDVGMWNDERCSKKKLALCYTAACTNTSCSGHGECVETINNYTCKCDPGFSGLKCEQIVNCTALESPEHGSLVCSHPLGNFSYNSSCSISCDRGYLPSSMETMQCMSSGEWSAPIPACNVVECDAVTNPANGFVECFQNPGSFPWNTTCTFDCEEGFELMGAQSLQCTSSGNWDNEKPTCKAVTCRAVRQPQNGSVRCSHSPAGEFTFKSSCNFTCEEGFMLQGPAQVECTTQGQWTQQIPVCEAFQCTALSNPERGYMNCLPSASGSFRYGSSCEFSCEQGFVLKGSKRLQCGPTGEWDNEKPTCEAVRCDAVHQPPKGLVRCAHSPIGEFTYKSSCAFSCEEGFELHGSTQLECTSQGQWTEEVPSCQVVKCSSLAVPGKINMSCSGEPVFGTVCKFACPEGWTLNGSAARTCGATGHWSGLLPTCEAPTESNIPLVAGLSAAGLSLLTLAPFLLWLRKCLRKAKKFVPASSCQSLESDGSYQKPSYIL
Tumor necrosis factor (Homo sapiens), sequence (P01375 whole entry, looked up): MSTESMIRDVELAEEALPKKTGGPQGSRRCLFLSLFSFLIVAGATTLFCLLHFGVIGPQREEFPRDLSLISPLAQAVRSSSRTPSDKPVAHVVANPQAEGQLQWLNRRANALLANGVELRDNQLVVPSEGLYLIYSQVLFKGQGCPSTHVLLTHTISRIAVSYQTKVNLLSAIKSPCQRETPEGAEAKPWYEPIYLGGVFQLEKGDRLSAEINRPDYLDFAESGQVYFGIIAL

CCCCCCC(C=O)=Cc1ccccc1
active: [3] 30.1 µM | [4] 29.7 µM | [5] 33.4 µM | [6] 32 µM | [7] 31 µM | [8] 32 µM | [9] 34.4 µM | [10] 31.5 µM | [11] 31 µM | [12] 29.8 µM | [13] 34.9 µM | [14] 35.3 µM
inactive: [1] | [2] | [15]

O=C1OC(c2ccc(O)cc2)(c2ccc(O)cc2)c2ccccc21
active: [1] 31.1 µM | [3] 20 µM | [4] 30.7 µM | [5] 28.7 µM | [6] 29 µM | [7] 20 µM | [8] 23 µM | [9] 23.8 µM | [10] 36.8 µM | [12] 20 µM | [13] 29.3 µM
inactive: [2] | [11] | [14] | [16] | [17]

CC1=C(C)S(=O)(=O)CCS1(=O)=O
active: [4] 11.5 µM | [9] 3.97 µM
not listed: [8] | [15] | [16] | [17] | [18]
inactive: all other assays above

COC(=O)CCC(=O)OC
not listed: [15] | [16] | [17] | [18]
inactive: all other assays above

Cc1ccc(-c2cc(C(F)(F)F)nn2-c2ccc(S(N)(=O)=O)cc2)cc1
active: [1] 29.7 µM | [2] 30.7 µM | [3] 30.9 µM | [4] 31.7 µM | [5] 30.2 µM | [6] 27.3 µM | [7] 26.9 µM | [8] 30.5 µM | [9] 29.4 µM | [10] 34.6 µM | [12] 23.9 µM | [13] 23 µM | [14] 27.8 µM

NC(=Nc1ccccc1)Nc1ccccc1
active: [1] 5.45 µM | [18] 984 nM
not listed: [9] | [15] | [16] | [17]
inactive: all other assays above

CCN(CC)CCOc1ccc(C(=C(Cl)c2ccccc2)c2ccccc2)cc1
active: [1] 9.21 µM | [2] 29.8 µM | [3] 11.8 µM | [4] 13.2 µM | [5] 8.84 µM | [6] 11 µM | [7] 12.4 µM | [8] 11.2 µM | [9] 13.5 µM | [10] 13.8 µM | [11] 6.29 µM | [12] 7.87 µM | [13] 3.54 µM | [14] 11.1 µM | [17] 11.3 µM | [18] 2380 nM
